# Measured values as given in publication PMC13494018.
# Values without a mark were called inactive. The rule behind the calls is not given here.
# Target: PDL1, Q9NZQ7
# Sequence (Q9NZQ7 whole entry): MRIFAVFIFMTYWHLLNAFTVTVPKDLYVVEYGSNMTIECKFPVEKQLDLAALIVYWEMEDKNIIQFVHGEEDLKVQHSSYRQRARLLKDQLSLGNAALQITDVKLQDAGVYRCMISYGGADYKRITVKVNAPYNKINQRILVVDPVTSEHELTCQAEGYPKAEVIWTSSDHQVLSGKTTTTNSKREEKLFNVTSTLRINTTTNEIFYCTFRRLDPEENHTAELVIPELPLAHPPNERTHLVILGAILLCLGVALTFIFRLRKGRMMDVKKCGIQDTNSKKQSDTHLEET
row,Binder,binding in a display sort
1,d8r1_design_ppi_1481_dldesign_0_cycle0_af2pred (protein) SSEANDAALKEGMALASATLAQARALIAAGGAAAAAAAAALAEAAVARLRELGAKYPQRAASFAALGEALRREVARLAA,not found
2,d8r1_design_ppi_23_dldesign_0_cycle1_af2pred (protein) DAEEKKKLAKKMEEMAKKVAAAGKAVPAVKAEADATAKALKAMAKLALEGSLEDAKSLLKAGEAAAKRVLEKAKAAAAAAA,not found
3,d8r1_design_ppi_1260_dldesign_0_cycle1_af2pred (protein) MTAEEALAEMEKLTKEMKEVSPLAGNAMEAHLNKAKELVAAVAAEDPEKAAEVAAKSYEQAKALYKAMKEMIEEEKKEKELA,not found
4,d8r1_design_ppi_1130_dldesign_0_cycle1_af2pred (protein) SMEEAEKAAKEIIELAKKAAEDPSYIDELAALAAKYIGSPEAKEALAEAIKILSKKSPELAKQFLAKYSAALAALRAAA,not found
5,d8r1_design_ppi_1244_dldesign_0_cycle1_af2pred (protein) EEEAEKERERYEKAYYFAKAAIAAASSGLPAAVAAAKAFLQKAGEEIPEFLPAAKAATTAAEITAVATKVAAYAAAKIS,not found
6,d8r1_design_ppi_307_dldesign_0_cycle0_af2pred (protein) EEARAEALAAEAAATAAALLAAARATDPRADIAAGAAALTAAAREAAALSPAAAAKVRAVIATFMAEALKLMDS,not found
7,d8r1_design_ppi_855_dldesign_0_cycle1_af2pred (protein) GTGKNLIKVLETSAEKTAALAAELAPDPAAATALADAFEASAKGFAAIAKELGTEAEVKPAAEKAIKKVRDALDKALAAAAA,not found
8,d8r1_design_ppi_179_dldesign_0_cycle1_af2pred (protein) MESARNAAEGIAKAAEENPESGARLGKGAVEVLAKRDIEAAVEAARLAAELSKEAGKEEVAEVMKKLAEEAEKKL,not found
9,d8r1_design_ppi_128_dldesign_0_cycle1_af2pred (protein) AQLEQIKAQAKKEIEEALEYAKKAKTDPSYLAKALGHLNKASQLAKQLPNAEEVKAEIDKAISAAIAGDYETVKKEAEEAIKLLEKD,not found
10,d8r1_design_ppi_793_dldesign_0_cycle1_af2pred (protein) GISPESAKKLAKQMLEDALKAAEEARKLIKEGATPEEVQKAIRGAQAAADAAEALAKVDPAVAPYAKKAKAAVEEARKLAK,not found
11,d8r1_design_ppi_243_dldesign_0_cycle1_af2pred (protein) DQNLKGALLIGQANAYAVAAAKAAAAAGAPAAEVQAAIDKVRAMTAEAGKLSPSLASTAERVAAIEGARLAAAA,not found
12,d8r1_design_ppi_499_dldesign_0_cycle0_af2pred (protein) GMARSLQRAAENTAARAAEYLRDPAKAEIGRNALAAAAALTEKAAAEAGLSPEEAAAAAAATRAATLAAAA,not found
13,d8r1_design_ppi_56_dldesign_0_cycle0_af2pred (protein) EAEKALKEAAEKIKKAAKEAEKDPEKAVEYFSEALAYAMRTAIKYPEIAAALGAAAAGLAEGAREAKKDVEKGVKIAEKAAKELEKA,not found
14,d8r1_design_ppi_167_dldesign_0_cycle0_af2pred (protein) SSEERYAEAAKLLAETAAKAAALIAKNPAVAEAAKEMQRYAARAAAALVAGDEEKAKEYKKKMEEALAKAEALVA,not found
15,d8r1_design_ppi_1215_dldesign_0_cycle1_af2pred (protein) AEEVGRMALTAAEAGERIALEKVKDPATAAEGAALAKVAADALKAAAEKVPEVAERLNKAATELYKKVADAA,not found
16,d8r1_design_ppi_86_dldesign_0_cycle1_af2pred (protein) GARAAALAAAAALNAAAAKADAAAAKAYGRAAVAAARAYFAGADGAELLALVAKVGAEDPAVAADILAIATAALAAAA,not found
17,d8r1_design_ppi_384_dldesign_0_cycle1_af2pred (protein) SAKEAAAKAARNAAAAAKKADEAGFNPKVIASLAKAAGEEALVSPESVEAAEEAAKIAEKYPSKEAQEAAKYAKELAKAAKAKAA,not found
18,d8r1_design_ppi_408_dldesign_0_cycle1_af2pred (protein) ASAEAKKKALELIKKAVALTSQGLAKGDKALVKKGLEYAKKAKEEAAKSADAATLLKAVDNVEAMAKTVLDAL,not found
19,d8r1_design_ppi_1130_dldesign_0_cycle0_af2pred (protein) SAEEAEKAAKELIELAKKAAEDPSYIPEAAALAAKHIGTPEARTALAEAIKILMQKSPELAKQFLAAFSAALAALRAAA,not found

row,Binder,binding in a display sort
1,d8r1_design_ppi_479_dldesign_0_cycle0_af2pred (protein) EELAKEARELAKRGIEDPEKAPEAGRKIAELAAKAVAEGDSEAAAEAVAELTRLHKANPEAGREALILMAQKIAKVAREK,not found
2,d8r1_design_ppi_638_dldesign_0_cycle1_af2pred (protein) GDARALRRAADNLARRALEELAAQTATAARAAEVAALLEAGRTEGAAKLAEAAALAAADPLLARAGAYLAAAADFLALAEREE,not found
3,d8r1_design_ppi_146_dldesign_0_cycle1_af2pred (protein) YAQKIREAAEKLKSPEKKATLNAFADIAAKLEAEAKKAAAKDPAEGAKKLTAAKNLAAGALKLAEAKKEEE,not found
4,d8r1_design_ppi_789_dldesign_0_cycle1_af2pred (protein) ALEERLRAALEAARELRERGVEEGWSPGELANAVLALAKEAGLPLEAQNTLAAAAMVPGERAEILLEKAEEIV,not found
5,d8r1_design_ppi_623_dldesign_0_cycle1_af2pred (protein) AAAAAAADAAAAALLDAAAAAAKAAVELTPEEAAAVLGAIAAAAATALALAKDPAAKAKLLATASEVANTAAQNLSQAVRREEE,not found
6,d8r1_design_ppi_573_dldesign_0_cycle1_af2pred (protein) SAEQAALEAKAKEAALKAWEAAKQYKKTGYQEFKDAAKEYAYAAIAYFRGDTAAGKKYRDAADKLWAKAQAIAAA,binds (active)
7,d8r1_design_ppi_59_dldesign_0_cycle0_af2pred (protein) MSELAEEAIKALVAAHNAAAALAALGRTAEAAALSRQASEAFGKAFKALQEGDEETAKKYLEELKAIAAKAAEAAAAAAAAAAAA,not found
8,d8r1_design_ppi_987_dldesign_0_cycle0_af2pred (protein) QAVLDKANELLAKAMKLFGKLSPENYAAALAAADAAIAAAKELQKEDPELGAALLASAEALKAAIKAKAA,not found
9,d8r1_design_ppi_997_dldesign_0_cycle1_af2pred (protein) ALSDAQSFVKAAKAAAEKAKELAKKDPEVAAKAVETAKKLAEAAVKASPEAKPQAEEAKKLAEEAKKVVEEAKKKAA,not found
10,d8r1_design_ppi_254_dldesign_0_cycle0_af2pred (protein) AAAKALAEAALREVGSALSEAISLTSKDPKKGEEKFKEAEALAKAKVAEMEAIDPAVGAALKAAVDALLAQTKLIMEKIKEAKK,not found
11,d8r1_design_ppi_128_dldesign_0_cycle0_af2pred (protein) EELEKLKEEAKKEIKEALEYTEKAKEDPDYLAKALGHLNKARQLAAKLPSAEEVKKEIDKMISAAMAGDVEKAKEYAEKAIKLLEKD,not found
12,d8r1_design_ppi_423_dldesign_0_cycle1_af2pred (protein) DESDKNMELLTKAGAATSELVAKARADAKAAAAEGPEAVKAVAEEHSAKIKEVAEKLGKESSKSASFKGLIETATKTIKAYADAVVA,not found
13,d8r1_design_ppi_684_dldesign_0_cycle1_af2pred (protein) AAAEEAEEKKYAMAKAAGAAASEIAKIDPALGRKVAIAAGEALSVDLETSYKILTDTLTEVAETGSPEAAAEAQKALDAVEAAYKA,not found
14,d8r1_design_ppi_1041_dldesign_0_cycle1_af2pred (protein) MEEKEEEEAKKAAKAAVDAATKVAEKAAKASTPEVAKKLTAAAKGLKGATELLAKINPKNAAAFAKAAAERFTKIAEKAVKDAA,not found
15,d8r1_design_ppi_877_dldesign_0_cycle1_af2pred (protein) ALAAEAAAAIAKARELLKEIKETGKESKSESVRRFAEGVARKVQALIDQAEAAAADPATALALAKAALKLAEEGLAAVKTLKKAYEE,not found
16,d8r1_design_ppi_307_dldesign_0_cycle1_af2pred (protein) MMEEAEKIAEEAKKTADELLAQAKKGDPKPYVNQGFAELNKLLQEAAKLSPEAAEKVKEVLAEFRKQASKILDS,not found
17,d8r1_design_ppi_1104_dldesign_0_cycle1_af2pred (protein) DDLLKQAQATLKQAAALAATVSLAAASDFNAAMFLMRNPKNIPQAIKYAQQGAALAAASAKAPQIKALADEAVKLMKALAKAAAA,not found
18,d8r1_design_ppi_254_dldesign_0_cycle1_af2pred (protein) AAAQAAAAEALRKVREAFSEAIALTVKNPEEGEKKFKEAEKLAEAAVKEQKAVDPAVGAALAKQVEATVKSAKEIMELIKKAKE,not found
19,d8r1_design_ppi_219_dldesign_0_cycle0_af2pred (protein) GERIKRNAEIVAATYAEVAALAAGEKEATARRAAGLLAAGAMSPEGREEYLAEALALAAEVGAEAAALVAEAAAAI,not found
